IMPase Li inh: membrane-permeable IMPase blocker, potentiated with lithium; AID 1457; 210,000 tested, 0.35% active; CHO-M1 cells, IP1 TR-FRET (IP-One), carbachol + lithium; Potency, µM (doses to about 59.4 µM), hits mostly inhibitors;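 also: IP1 builds up when IMPase is blocked and the TR-FRET signal falls; nearly all actives have a fitted effect of over 50% in size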
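CHO-M1, 2000 cells/well, 16–30 h culture; cpd + low Li+, 30 min 37C; lysis with d2-IP1/Eu-anti-IP1 Ab, 10 min RT; TR-FRET 665/620 ratio and 620 channel; AC50 via Hill.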
12-hLO inh: inhibitors of human 12-lipoxygenase (ALOX12) | Potency, µM (highest dose often 57.1 µM), usual class: inhibitors | purified 12-hLO, xylenol orange hydroperoxide absorbance | P18054 | 150,000 tested, 0.12% active | AID 1452; also: nearly all actives have a fitted effect of over 55% in size
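Lipoxygenase turnover measured by absorbance at 573 and 405 nm after Fe-XO development. Human 12hLO 150 nM, arachidonate 40 uM, pH 7.0 Hepes buffer with detergent; 15 min compound preincubation, 30 min reaction.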
IMPase cell inh: membrane-permeable compound that blocks inositol monophosphatase; inhibition (IP1 accumulation), % at 46.1 µM; P97697; 120,000 tested, under 10 active; CHO-M1 cells, IP1 accumulation, HTRF TR-FRET ratio; active = well fitted curve in the direction sought with a large enough effect in the signal ratio, not every such curve was filed as active; inconclusive = small, poorly fitted or top-dose-only effect, or a change in a side signal; inactive = no such curve, though single readings can be large or run the other way; the % refers to the signal ratio;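 also: cells stimulated with carbachol in lithium chloride buffer; higher means more IMPase inhibition seen as more IP1 and lower FRET ratio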
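In this qHTS, compounds (final up to 46 uM) act on CHO-M1 cells that are then activated through the M1 receptor with carbachol, in pH 7.4 buffer containing 50 mM LiCl, for 30 min. IP1 accumulation is quantified by the IP-One immunoassay.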
ALOX15B inhib: blocks human 15-lipoxygenase 2 activity; Potency, µM (titrated, usually from 57.1 µM), usual class: inhibitors; purified 15hLO-2, xylenol orange hydroperoxide absorbance; AID 881; 110,000 tested, 0.56% active; also: nearly all actives have a fitted effect of over 60% in size
Target sequence (O15296 whole entry, looked up): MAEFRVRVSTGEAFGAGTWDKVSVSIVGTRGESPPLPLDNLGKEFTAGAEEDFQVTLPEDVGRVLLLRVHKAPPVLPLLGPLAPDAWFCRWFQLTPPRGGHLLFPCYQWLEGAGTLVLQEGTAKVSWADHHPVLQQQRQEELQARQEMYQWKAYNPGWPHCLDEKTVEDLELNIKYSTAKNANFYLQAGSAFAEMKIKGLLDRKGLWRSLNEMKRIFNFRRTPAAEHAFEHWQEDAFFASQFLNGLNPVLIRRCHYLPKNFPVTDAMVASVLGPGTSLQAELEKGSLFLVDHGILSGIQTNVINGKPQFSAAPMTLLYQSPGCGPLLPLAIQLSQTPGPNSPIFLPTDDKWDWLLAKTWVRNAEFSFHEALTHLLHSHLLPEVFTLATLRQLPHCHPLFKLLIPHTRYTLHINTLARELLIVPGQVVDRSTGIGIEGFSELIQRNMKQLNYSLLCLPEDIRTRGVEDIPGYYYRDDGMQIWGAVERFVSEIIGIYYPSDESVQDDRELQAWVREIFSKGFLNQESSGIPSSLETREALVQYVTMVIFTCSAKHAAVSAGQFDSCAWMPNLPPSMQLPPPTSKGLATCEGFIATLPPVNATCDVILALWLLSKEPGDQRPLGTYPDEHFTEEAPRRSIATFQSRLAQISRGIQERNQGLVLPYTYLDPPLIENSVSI
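Screening format was qHTS against 50 nM purified 15hLO-2 in Hepes pH 7.5 with detergent. Activity follows hydroperoxide formation from 45 uM arachidonic acid, measured as 573:405 nm absorbance ratio of the ferric-xylenol orange complex.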
HPGD block: blocks human HPGD enzyme activity; purified HPGD, NADH fluorescence kinetic, PGE2 substrate; Potency, µM, most hits filed as inhibitors; 150,000 tested, 4.3% active; active = well fitted inhibition curve with a large enough effect, not every such curve was filed as active; inconclusive = small, poorly fitted or top-dose-only effect, or another doubt; inactive = no such curve, though single readings can be large or run the other way
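20 nM HPGD preincubated 15 min at room temperature with compound in 50 mM Tris-HCl pH 8, 0.01% Tween 20. Started with 1 mM NAD+ and 30 uM prostaglandin E2; NADH fluorescence (360/450 nm) read 5 times over 30-s intervals, last minus first.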
PNC assembly inh: blocks assembly of the perinucleolar compartment | 140,000 tested, 3.1% active | PC3M PTB-GFP, PNC prevalence imaging, 16 h; active compounds read low | AID 2417 | activity change (PNC), negative = inhibition, % at 10 µM;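 active = readout at or below -70, meaning at least 70% loss of cells showing the perinucleolar compartment, a nuclear body marking cancer cells; inconclusive = readout between -30 and a set limit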
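Compounds are pinned in duplicate onto adhered PC3M cells stably expressing GFP-tagged PTB and incubated 16 h at 37 C. Cells are then fixed, nuclei stained with Hoechst, and PNC-positive cells counted.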
Large screens that a line does not name were inactive. In the library only some 5.3% were active in any assay of this set; here they are far more common. Unless noted, calls follow the shape of the dose curve; as a rule, active = well fitted curve in the direction sought with a large enough effect; inconclusive = small, poorly fitted or top-dose-only effect, or another doubt; inactive = no such curve, though single readings can be large; an effect the other way counts as inactive or inconclusive.

COc1cccc(C(=O)N2CCC(O)(c3cccnc3)CC2)c1	none (no result: 12-hLO inh, IMPase cell inh, ALOX15B inhib, HPGD block, PNC assembly inh)
Cc1ccc(O)c(CNc2cccc3cccnc23)c1	none (no result: 12-hLO inh, IMPase cell inh, ALOX15B inhib, HPGD block, PNC assembly inh)
CCCCc1nc2ccccc2c(NC(=O)CNC(C)(C)C)c1CCC	none
CC(=O)Nc1ccc2nc(SCC(=O)NCCOc3ccccc3)sc2c1	none (no result: 12-hLO inh, IMPase cell inh, ALOX15B inhib, HPGD block, PNC assembly inh)
Cc1ccc(NC(=O)CSc2nnc(-c3n[nH]c4ccccc34)n2-c2ccccc2)c(C)c1	PNC assembly inh inconclusive (no result: ALOX15B inhib)
CCOC(=O)C1=C(C)N=c2s/c(=C/c3ccco3)c(=O)n2C1c1cccc(OC)c1 (configuration not stated)	12-hLO inh inconclusive, ALOX15B inhib inconclusive, HPGD block 14µM
O=C(NCc1ccco1)c1ccc(N2CCCC2=O)cc1	HPGD block 25µM
CCN=C1NN=C(c2ccc(C)cc2)CS1	HPGD block 28µM
COc1ccc(CCN2C(=O)CC(Nc3ccc(N4CCOCC4)cc3)C2=O)cc1OC (configuration not stated)	12-hLO inh inconclusive, ALOX15B inhib 25µM
CCOC(=O)CSc1ccc(C(=O)Nc2ccc(OC)cc2)cn1	none (no result: 12-hLO inh, IMPase cell inh, ALOX15B inhib, HPGD block, PNC assembly inh)
Cc1cccc(CNc2cc(-c3ccoc3)ncn2)c1	HPGD block 20µM (no result: IMPase cell inh, PNC assembly inh)
O=C(CN1C(=O)c2ccccc2S1(=O)=O)NCc1ccccc1Cl	PNC assembly inh -119 (no result: ALOX15B inhib)
CCc1ccccc1NC(=O)c1ccc(-n2c(C)ccc2C)cc1	HPGD block 16µM, PNC assembly inh inconclusive
CCn1c(COc2ccccc2OC)nnc1SCC#N	none
COC(=O)CNC(=O)C(C)NC(=O)OCc1ccccc1 (configuration not stated)	PNC assembly inh -127
CCCC(C)c1nnc(NC(=O)CS(=O)(=O)Cc2ccccc2)s1 (configuration not stated)	ALOX15B inhib inconclusive, HPGD block 12.6µM
O=S(=O)(c1ccc(Cl)s1)N1CCC(Cc2ccccc2)CC1	PNC assembly inh inconclusive
Cc1ccc(S(=O)(=O)CC(=O)N(C)C)cc1	PNC assembly inh -100 (no result: ALOX15B inhib)
CC1=C(C(=O)Nc2ccccc2)C(C(C)C)n2nc(SCc3ccccc3C)nc2N1 (configuration not stated)	none (no result: IMPase Li inh, 12-hLO inh, ALOX15B inhib, HPGD block, PNC assembly inh)
CC(=O)C1=C(O)C(=O)N(CCCn2ccnc2)C1c1ccc(C)cc1 (configuration not stated)	none
CCCOc1ccc(N2C(=O)CC(SCc3nc4ccccc4[nH]3)C2=O)cc1 (configuration not stated)	none (no result: 12-hLO inh, IMPase cell inh, ALOX15B inhib, HPGD block, PNC assembly inh)
CCN1C(=O)C(CC(=O)Nc2ccc(Br)cc2)N(CCCc2ccccc2)C1=S (configuration not stated)	12-hLO inh inconclusive
COc1ccc(CNC(=O)CN(c2ccccc2)S(=O)(=O)c2ccccc2[N+](=O)[O-])cc1	none (no result: 12-hLO inh, IMPase cell inh, ALOX15B inhib, HPGD block, PNC assembly inh)
COc1ccc(/C=C2\SC(N3CCc4ccccc4C3)=NC2=O)cc1	HPGD block inconclusive, PNC assembly inh inconclusive (no result: IMPase cell inh, ALOX15B inhib)
COc1ccccc1OCC#CCNC1CCCCC1C (configuration not stated)	none (no result: 12-hLO inh, IMPase cell inh, ALOX15B inhib, HPGD block, PNC assembly inh)
Cn1c(Cc2cccs2)nnc1SC/C=C/c1ccccc1	PNC assembly inh -100 (no result: ALOX15B inhib)
O=[N+]([O-])c1ccc(CN2C=NS(=O)(=O)c3ccccc32)cc1	none (no result: 12-hLO inh, IMPase cell inh, ALOX15B inhib, HPGD block, PNC assembly inh)
CC1(C)C(=O)C2(C(=O)NCc3ccccc3)CCC1C2 (configuration not stated)	PNC assembly inh inconclusive
O=C(NNS(=O)(=O)c1ccc(Cl)cc1)c1cnn(-c2ccccc2)c1-n1cccc1	none (no result: ALOX15B inhib)
Fc1ccc(-c2ccnc(=S)[nH]2)cc1	ALOX15B inhib inconclusive, HPGD block 18µM
Cc1ccc(N2CCN(c3c(CN4CCCC4)c(=O)oc4ccccc34)CC2)c(C)c1	none (no result: IMPase Li inh, 12-hLO inh, ALOX15B inhib, HPGD block, PNC assembly inh)
CN(C)S(=O)(=O)c1ccc(C(=O)N2CCOCC2)cc1	none
CC(C)(C)C(=O)NC(NC(=O)C(C)(C)C)c1ccc([N+](=O)[O-])cc1	none (no result: IMPase cell inh, ALOX15B inhib)
COc1ccc(-c2cc(C(F)(F)F)n3nc(C(=O)N4CCCC4)cc3n2)cc1	HPGD block inconclusive
CCCCc1nc2ccccc2c(NC(=O)CN2CCCC2)c1CCC	PNC assembly inh -100 (no result: ALOX15B inhib)
C/C(=C\c1ccccc1)CN1CCC(C(=O)N2CCC(C)CC2)CC1	none (no result: ALOX15B inhib)
Cc1ccc(-c2nnc(COc3cccc(-n4cnnn4)c3)o2)cc1	PNC assembly inh -103
O=C1CSC(c2ccco2)N1 (configuration not stated)	none
O=C(c1cc(-c2ccc(Cl)cc2Cl)on1)N1CCN(C(=O)c2ccco2)CC1	HPGD block 10µM
O=C(Cn1ccc2ccccc2c1=O)NCCC(=O)NC1CCN(Cc2ccccc2)CC1	PNC assembly inh -85.9
Cc1ccc(S(=O)(=O)N2CCCC2C(=O)O)cc1 (configuration not stated)	none
CCOC(=O)N1CCN(C(=O)C2CC(=O)N(c3ccc(OC)cc3)C2c2ccc(OC)cc2)CC1 (configuration not stated)	PNC assembly inh -100.0 (no result: ALOX15B inhib)
CC1Cc2cc(-c3csc(NC(=O)Cc4cccs4)n3)ccc2N1S(C)(=O)=O (configuration not stated)	PNC assembly inh -125
Cc1cccc(NC(=S)N(CCN(C)C)Cc2cccs2)c1	none (no result: 12-hLO inh, IMPase cell inh, ALOX15B inhib, HPGD block, PNC assembly inh)

Source: PubChem BioAssay
